# In all, about 2,100 compounds went through this assay and about 940 (45%) were called active. Not shown: some 48% with an inconclusive outcome. Calls come from the whole dose curve; as a rule, active = well fitted inhibition curve with a large enough effect; inconclusive = small, poorly fitted or top-dose-only effect; inactive = no such curve, though single readings can be large or run the other way. So high a share suggests a set chosen from earlier hits. This is one part of the list.
# Test: Confirmatory qHTS for Inhibitors of ATXN expression; note: nearly all actives have a fitted effect of over 65% in size
# Details: ATXN2-luciferase reporter cells, luminescence, 24 h; series mostly up to 11.5 µM
# How it was run: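 A titration, incubated 24 h with reporter cells expressing ATXN2-luciferase. Luminescence (SteadyGlo) gives ATXN2 expression, multiplexed GF-AFC fluorescence gives viability; normalised to DMSO and medium-only wells.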
# Potency is the fitted concentration of half-maximal effect.
row,SMILES,Potency
1,CCCCCc1ccc(OCCCC[n+]2cccc(C)c2)c(CCCCC)c1,14.1 µM (active)
2,CCCC(=O)NC(c1ccco1)c1cc(Cl)c2cccnc2c1O (centres undefined),11.2 µM (active)
3,O=S(=O)(c1ccc2nc(COc3ccc(Cl)cc3Cl)[nH]c2c1)N1CCOCC1,inactive
4,CNc1ccccc1C(=O)OC(C)C(=O)Nc1ccc(Cl)cn1 (centres undefined),2 µM (active)
5,COc1ccc2nc(C)cc(Nc3ccc(N4CCOCC4)cc3)c2c1,15.8 µM (active)
6,Cc1c(C(=O)Nc2nonc2-c2ccc(F)cc2)oc2ccc(F)cc12,25.1 µM (active)
7,COc1cccc(/C=N/NC(=O)c2ccc(=O)n(C)c2)c1O,15.8 µM (active)
8,O=C(Nc1ccccc1C(=O)Nc1nnc(C(F)(F)F)s1)c1ccccc1,1.78 µM (active)
9,Cc1ccc(S(=O)(=O)c2c(N)n(CC3CCOC3)c3nc4ccccc4nc23)cc1 (centres undefined),inactive
10,C[C@@H]1C[C@@H]2O[C@H]2/C=C\C=C\C(=O)Cc2c(Cl)c(O)cc(O)c2C(=O)O1,0.631 µM (active)
11,O=C(Nc1ccc(Cl)c(Cl)c1)Nc1nnc(CSc2ccccc2)s1,1.78 µM (active)
12,CC(=O)NC(c1cc(Cl)c2cccnc2c1O)C(C)C (centres undefined),0.794 µM (active)
13,CC(C)CC(N)c1csc(Nc2ccc(C(=O)N(C)Cc3ccccc3)cn2)n1 (centres undefined),12.6 µM (active)
14,Clc1ccc(SCc2cc(N3CCOCC3)nc(-c3ccccn3)n2)cc1,5.01 µM (active)
15,OC(c1ccccc1)(c1nc(-c2cc3ccccc3o2)cs1)C(F)(F)F (centres undefined),inactive
16,O=C(Nc1nc(NC(=O)c2ccco2)n(-c2ccccc2)n1)c1ccccc1,3.16 µM (active)
17,Cc1ccc(NS(=O)(=O)c2ccc(C(=O)NNC(=O)c3ccccc3O)cc2)cc1,14.1 µM (active)
18,NC(=O)N/N=C/c1c(O)ccc2oc3c(c12)CCCC3,14.1 µM (active)
19,CC(C)C(=O)NC(c1cccc([N+](=O)[O-])c1)c1ccc2cccnc2c1O (centres undefined),2.24 µM (active)
20,C=CCN(C(=O)CSc1nc2c(sc3ccccc32)c(=O)n1CCN(CC)CC)c1ccccc1,28.2 µM (active)
21,COc1cc2ccnc(Cc3cccc(OC)c3OC)c2cc1OC,1 µM (active)
22,COc1cccc(NC(=O)/C=C/c2ccc(S(=O)(=O)N3CCOCC3)cc2)c1,inactive
23,CC(C)(O)C#Cc1ccc([C@@H]2C[C@H]3CN(c4ccccc4)C(=O)[C@]34CCCN24)s1,5.01 µM (active)

row,SMILES,Potency
1,Cc1ccc(C)c(S(=O)(=O)N2CCN(Cc3ccc(O)c4ncccc34)CC2)c1,3.16 µM (active)
2,Cc1[nH]c(=O)c(C(=O)/C=C/c2ccccc2)c2c1CCCC2,7.94 µM (active)
3,CC(C)(C)c1ccc(CC(=O)N2CCC2(C)C(=O)Nc2cnc3ccccc3c2)cc1 (centres undefined),inactive
4,O=C(CSc1n[nH]c(-c2ccccn2)n1)Nc1ccc(Cl)cc1,1.26 µM (active)
5,C/C(=N\NC(=O)c1cccc2ccccc12)c1ccccn1,0.708 µM (active)
6,c1ccc(CN=C(NCc2ccccc2)NCc2ccccc2)cc1,28.2 µM (active)
7,CCCCC1C(=O)CC[C@H]2[C@@H]1CC(=O)[C@@H]2C/C=C\CCCC(=O)O (some centres undefined),inactive
8,CCCCCc1ccc(OCCC[n+]2ccccc2)c(CCCCC)c1,14.1 µM (active)
9,O=C(CCc1ccccc1)NC(c1cccs1)c1cc(Cl)c2cccnc2c1O (centres undefined),2.24 µM (active)
10,Oc1c(CN2CCOCC2)cc(COCc2ccccc2)c2cccnc12,3.16 µM (active)
11,Oc1c(C(Nc2cccc(C(F)(F)F)c2)c2cccnc2)ccc2cccnc12 (centres undefined),28.2 µM (active)
12,CN(C)CCNc1cccc2sc3ccc(O)cc3c(=O)c12,28.2 µM (active)
13,Cc1ccc2cc(C3C(C#N)=C(N)Oc4c3ccc3cccnc43)c(=O)[nH]c2c1 (centres undefined),6.31 µM (active)
14,CC(C)(C)c1cc(C(=O)N/N=C/c2ccc([N+](=O)[O-])s2)n[nH]1,5.01 µM (active)
15,O=C(Cn1nc2ccccc2n1)N/N=C/c1cc([N+](=O)[O-])ccc1O,3.16 µM (active)
16,Oc1ccc(C[C@@H]2CNCCN2CCc2cc(C(F)(F)F)cc(C(F)(F)F)c2)cc1,3.16 µM (active)
17,COc1ccccc1CNc1nc(NCc2cccc(OC)c2OC)c2sccc2n1,25.1 µM (active)
18,Cc1ccc2nc(N(CCCN(C)C)C(=O)c3ccc(S(=O)(=O)N4CCCCCC4)cc3)sc2c1,3.16 µM (active)
19,COc1ccc(-c2csc(N(CCCN3CCOCC3)C(=O)c3ccco3)n2)cc1,3.16 µM (active)
20,COc1ccc(C(NC(=O)c2cccnc2)c2cc(Cl)c3cccnc3c2O)cc1OC (centres undefined),2.51 µM (active)
21,CCOC(=O)c1cnc(-n2nc(C)cc2C)nc1NNc1cc(C)nc(-c2ccccc2)n1,3.55 µM (active)
22,Cc1cc(=O)oc2c1c(C)nn2-c1cccc(Cl)c1,inactive
23,COC(=O)c1ccccc1S(=O)(=O)NNC(=O)Nc1ccccc1,inactive

row,SMILES,Potency
1,COc1ccc(C(=O)Nn2c(SCC(=O)c3ccccc3)nc3ccccc3c2=O)cc1,15.8 µM (active)
2,CN(C)C(=O)c1cccc(-c2cnc3c(NC=O)cc(-c4ccccc4N(C)C)cn23)c1,inactive
3,CC(=O)Nc1ccc(NC2=Nc3ccccc3N3C2=Nc2c(c(C)nn2-c2ccccc2)C3c2ccccc2)cc1 (centres undefined),1.26 µM (active)
4,O=C(N/N=C/c1cc(Br)cc(Br)c1O)c1cccc(N2CCCC2=O)c1,2 µM (active)
5,CC(=O)c1sc(C(C)(C)C)cc1NC(=O)/C=C/C(=O)O,17.8 µM (active)
6,Cc1ccc2nc(-c3ccccn3)c(NC3CCCC3)n2c1,inactive
7,COc1cccc(/C=N/NC(=O)c2cc(-c3ccccn3)nc3ccccc23)c1O,2.82 µM (active)
8,Cc1sc2ncnc(NCC(O)c3ccc([N+](=O)[O-])cc3)c2c1C (centres undefined),3.16 µM (active)
9,O=C(COc1ccc(F)cc1)N/N=C/c1cccc2cccnc12,3.55 µM (active)
10,Nc1nc(N)c2cc(Sc3ccc4ccccc4c3)ccc2n1,28.2 µM (active)
11,O=C1/C(=C/c2ccc([N+](=O)[O-])cc2)C=C(c2ccccc2)N1c1ccc(O)cc1,2.51 µM (active)
12,Oc1c(CN2CCCCC2)ccc2cccnc12,6.31 µM (active)
13,O=S(=O)(c1ccccc1)N1CCN(c2ccnc3cc(Cl)ccc23)CC1,25.1 µM (active)
14,Cn1c(=O)c2cc(NC(=O)Nc3cccnc3)ccc2n1Cc1ccc(Cl)cc1,inactive
15,Cc1cc(C(=O)CN2C(=O)c3ccccc3S2(=O)=O)c(C)n1CC1CCCO1 (centres undefined),0.355 µM (active)
16,CCN(CC)CCNC(=O)C1CCN(S(=O)(=O)c2c(C)noc2/C=C/c2ccccc2F)CC1,3.16 µM (active)
17,CCCC(=O)NC(c1ccc(OC)c(OC)c1)c1cc(Cl)c2cccnc2c1O (centres undefined),2.51 µM (active)
18,Cc1ccc(/C=C2\SC(=S)N(CCCC(=O)Nc3nccs3)C2=O)cc1,7.08 µM (active)
19,COc1cnc(-c2ccccn2)nc1Oc1ccc(Cl)c2ccccc12,3.16 µM (active)
20,Cc1cc(C)n(-c2ccc(C(=O)N3CCN(S(=O)(=O)c4cccc(Br)c4)CC3)cc2)n1,inactive
21,Cn1c(/C=C/c2cccc([N+](=O)[O-])c2)c([N+](=O)[O-])c(=O)n(C)c1=O,25.1 µM (active)
22,Cc1nnc(-c2ccccc2)c(=O)n1/N=C/c1c(O)ccc2ccccc12,10 µM (active)
23,O=C(N/N=C/c1cc([N+](=O)[O-])ccc1O)c1c[nH]c2ccccc12,17.8 µM (active)

row,SMILES,Potency
1,N#CC1=C(N)N2C(=C(C#N)C1c1cccc(Br)c1)Nc1ccccc12 (centres undefined),3.16 µM (active)
2,CC(C)CC(N)c1csc(NC(=O)Nc2ccccc2C(C)(C)C)n1 (centres undefined),3.16 µM (active)
3,Cc1cc(SCC(=O)NN)c2cc(Br)ccc2n1,inactive
4,Cc1ccc(C(=O)N2CCN(c3ccc(NC(=S)NC(=O)c4cccs4)cc3)CC2)cc1,inactive
5,CCOC(=O)C1CCN(c2ncnc3c2cnn3-c2ccc(Cl)cc2)CC1,1.26 µM (active)
6,O=C(NN=Cc1ccc(O)cc1O)c1ccccc1NS(=O)(=O)c1cccs1,2.82 µM (active)
7,C=CCNc1oc(-c2ccc(Cl)cc2)nc1C#N,inactive
8,Cc1ccccc1C(=O)N1CCN(c2ccc(NC(=O)c3ccc4c(c3)OCCO4)cc2)CC1,3.98 µM (active)
9,CC(Oc1ccc(F)cc1)C(=O)Nc1nc(-c2ccccn2)cs1 (centres undefined),2.24 µM (active)
10,Cc1cc(C(=O)N/N=C/c2cc(Br)cc(Br)c2OC(=O)c2cccc(F)c2)n[nH]1,3.16 µM (active)
11,CNc1ccc(Br)cc(C(=O)/C=C/c2ccc3c(c2)OCO3)c1=O,inactive
12,C=CCc1cccc(/C=N/NC(=O)CCC(=O)Nc2ccc(F)cc2)c1O,3.55 µM (active)
13,NC(c1ccccc1)c1csc(NC(=O)Nc2ccccc2Oc2ccccc2)n1 (centres undefined),3.16 µM (active)
14,CC(C)(C)c1cc(C(=O)NN)n(Cc2ccc(Cl)cc2Cl)n1,15.8 µM (active)
15,Cc1cc(Nc2cccc([N+](=O)[O-])c2)n2c(nc3ccccc32)c1C#N,1.12 µM (active)
16,Cc1onc(-c2c(Cl)cccc2Cl)c1C(=O)N/N=C(\N)COc1ccc(Cl)cc1,2.51 µM (active)
17,O=C(NNC(=O)C12CC3CC(CC(C3)C1)C2)c1ccccn1,8.91 µM (active)
18,O=c1c2c(-c3ccccc3)csc2nc2c3ccccc3c(NCCN3CCOCC3)nn12,3.16 µM (active)
19,O=C(CSc1n[nH]c(-c2ccccn2)n1)Nc1cccc(Cl)c1,3.55 µM (active)
20,N#Cc1ccccc1NC(=O)C1SC(=Nc2ccccc2)C(C(=O)Nc2ccc(Cl)cc2)=C1N (centres undefined),inactive
